Laboratory results: PubChem BioAssay AID720597 (Broad Institute, 2013)
Results with a measured potency or affinity are listed apart. Activity calls are given as the source filed them.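 How the source made its calls: active means fitted half-maximal dose no more than twice the top valid tested dose, for compounds that lower signal; inconclusive means fit invalid, or curve flat with activity between -70 and -30; inactive means potency past limit, curve flat within ±30, or signal increasing.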

Biological target: NAD-dependent protein deacylase sirtuin-5, mitochondrial (Homo sapiens) (UniProt Q9NXA8)
Assay: SIRT5 deacylase inhibitors, dose response, biochemical, fluorescence imaging, cherry-pick, set 6 (AID 720597);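 further: lower AMC signal can also come from blocking the trypsin step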
Conditions: Purified SirT5, succinyl-peptide-AMC/trypsin fluorescence; series mostly up to 15 µM

Chain of NAD-dependent protein deacylase sirtuin-5, mitochondrial (Homo sapiens) (Q9NXA8 whole entry, looked up): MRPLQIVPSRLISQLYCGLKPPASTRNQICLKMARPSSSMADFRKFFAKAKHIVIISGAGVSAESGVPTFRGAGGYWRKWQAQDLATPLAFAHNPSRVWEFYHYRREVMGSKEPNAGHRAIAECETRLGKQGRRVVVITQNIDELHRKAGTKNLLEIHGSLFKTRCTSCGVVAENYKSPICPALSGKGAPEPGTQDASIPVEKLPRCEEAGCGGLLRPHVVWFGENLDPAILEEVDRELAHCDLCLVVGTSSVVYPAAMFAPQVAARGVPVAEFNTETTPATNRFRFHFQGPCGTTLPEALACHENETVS

outcome, inactive:
C[C@@H]1CN([C@@H](C)CO)S(=O)(=O)c2ccc(C#Cc3ccccc3F)cc2O[C@@H]1CN(C)C(=O)c1ccc2c(c1)OCO2, C[C@@H]1CN([C@@H](C)CO)C(=O)c2cc(NC(=O)CCN3CCOCC3)ccc2O[C@H]1CN(C)Cc1ccc(C(F)(F)F)cc1, O=C(C[C@H]1CC[C@@H](NC(=O)c2ccccc2)[C@H](CO)O1)NCCc1ccncc1, Cc1noc(C)c1NC(=O)Nc1cccc2c1O[C@H](CN(C)Cc1ccc(Oc3ccccc3)cc1)[C@@H](C)CN([C@@H](C)CO)C2=O, CN(C)C(=O)c1cccc(-c2ccc([C@@H]3[C@H](CO)N4CCCCN(S(C)(=O)=O)C[C@@H]34)cc2)c1, C[C@@H]1CN([C@@H](C)CO)S(=O)(=O)c2ccc(/C=C/c3ccccc3)cc2O[C@H]1CN(C)C(=O)NC1CCCCC1, Cc1noc(C)c1NC(=O)N[C@@H]1C=C[C@@H](CC(=O)Nc2ccccc2)O[C@H]1CO, O=S(=O)(c1ccc(F)cc1)N1CCCCN2[C@@H](CO)[C@H](c3ccc(-c4ccccc4F)cc3)[C@@H]2C1, C[C@@H]1CN([C@H](C)CO)C(=O)c2cc(C#CCN(C)C)cnc2O[C@@H]1CN(C)Cc1ccncc1, CNC[C@@H]1Oc2ccc(NC(=O)Nc3ccc(F)cc3)cc2CC(=O)N([C@H](C)CO)C[C@H]1C, C[C@H](CO)N1C[C@H](C)[C@@H](CN(C)Cc2ccccc2F)Oc2cc(C#CC3CC3)ccc2S1(=O)=O, C[C@@H]1CN([C@@H](C)CO)S(=O)(=O)c2ccc(C#Cc3cccc(F)c3)cc2O[C@H]1CN(C)S(=O)(=O)c1ccccc1F, C[C@@H]1CN([C@@H](C)CO)C(=O)c2cc(NS(=O)(=O)c3ccc(F)cc3)ccc2O[C@@H](C)CCCCO[C@H]1CN(C)Cc1ccc(C(F)(F)F)cc1, C[C@H]1CN([C@@H](C)CO)C(=O)CCCn2cc(nn2)CO[C@H]1CN(C)Cc1ccccc1, CNC[C@@H]1Oc2ccc(NC(=O)Nc3ccc(F)cc3)cc2CC(=O)N([C@@H](C)CO)C[C@@H]1C, COc1ccc(S(=O)(=O)Nc2ccc3c(c2)C(=O)N([C@H](C)CO)C[C@@H](C)[C@@H](CN(C)Cc2ccc(C(F)(F)F)cc2)OCCCC[C@H](C)O3)cc1, Cc1ccc(S(=O)(=O)Nc2ccc3c(c2)C(=O)N([C@H](C)CO)C[C@H](C)[C@@H](CN(C)Cc2ccc(C(F)(F)F)cc2)OCCCC[C@H](C)O3)cc1, C[C@@H]1CN([C@@H](C)CO)S(=O)(=O)c2ccc(C#Cc3ccc(F)cc3)cc2O[C@@H]1CN(C)S(=O)(=O)c1ccc(F)cc1, CCCC(=O)Nc1ccc2c(c1)OC[C@H](C)N(Cc1ccccc1)C[C@H](C)[C@@H](OC)CN(C)C2=O, C[C@@H]1CCCCO[C@@H](CN(C)Cc2ccc(Cl)c(Cl)c2)[C@@H](C)CN([C@H](C)CO)C(=O)c2cc(NC(=O)CCCCCC(=O)Nc3ccccc3N)ccc2O1, Cc1ccc(S(=O)(=O)Nc2ccc3c(c2)C(=O)N([C@H](C)CO)C[C@H](C)[C@H](CN(C)Cc2ccc(C(F)(F)F)cc2)OCCCC[C@H](C)O3)cc1, C[C@@H]1CN([C@@H](C)CO)C(=O)c2cc(NS(=O)(=O)c3ccc(Cl)cc3)ccc2O[C@@H](C)CCCCO[C@@H]1CN(C)C(=O)Nc1ccc(C(F)(F)F)cc1, COc1ccc(S(=O)(=O)Nc2ccc3c(c2)C(=O)N([C@H](C)CO)C[C@@H](C)[C@@H](CN(C)Cc2ccc(Oc4ccccc4)cc2)O3)cc1, C[C@H]1CN([C@@H](C)CO)S(=O)(=O)c2ccc(/C=C/c3ccccc3)cc2O[C@H]1CN(C)C(=O)NC1CCCC1, COc1ccc(NC(=O)N(C)C[C@H]2Oc3ccc(NS(=O)(=O)c4ccc(F)cc4)cc3C(=O)N([C@H](C)CO)C[C@H]2C)cc1, C[C@@H]1CCCCO[C@H](CN(C)C(=O)Nc2ccc(F)cc2)[C@@H](C)CN([C@H](C)CO)C(=O)c2cc(NC(=O)Nc3ccc(F)cc3)ccc2O1, CC(C)NC(=O)N[C@H]1CC[C@H](CCNC(=O)C2CCCC2)O[C@@H]1CO, COc1ccc(C#Cc2ccc([C@H]3[C@H]4CN(C(=O)c5cccnc5)CC(=O)N4[C@H]3CO)cc2)cc1, C[C@H]1CCCCO[C@H](CN(C)C(=O)Nc2ccc(C(F)(F)F)cc2)[C@@H](C)CN([C@@H](C)CO)C(=O)c2cc(NS(=O)(=O)c3ccc(Cl)cc3)ccc2O1, CC(C)(C)[S@@](=O)N1Cc2cc(C(=O)O)nc(-c3cccc(-c4cccc(F)c4)c3)c2[C@H]1CCO, Cc1noc(C)c1S(=O)(=O)Nc1ccc2c(c1)C(=O)N([C@@H](C)CO)C[C@@H](C)[C@H](CN(C)Cc1ccc(Cl)c(Cl)c1)OCCCC[C@@H](C)O2, Cc1ccccc1S(=O)(=O)N(C)C[C@H]1OCc2ccccc2-c2c(n(C)c3ccccc23)C(=O)N([C@@H](C)CO)C[C@@H]1C, C[C@@H]1CN([C@H](C)CO)C(=O)c2cccc(NC(=O)NC3CCCCC3)c2O[C@@H]1CN(C)Cc1ccc(Oc2ccccc2)cc1, Cc1ccc(S(=O)(=O)Nc2ccc3c(c2)C(=O)N([C@@H](C)CO)C[C@H](C)[C@H](CN(C)Cc2ccc(C(F)(F)F)cc2)OCCCC[C@@H](C)O3)cc1, C[C@H](CO)N1C[C@H](C)[C@@H](CN(C)Cc2ccc(Cl)c(Cl)c2)Oc2ccc(NC(=O)CCCCCC(=O)Nc3ccccc3N)cc2CC1=O, CO[C@H]1CN(C)C(=O)c2cc(NC(=O)NC3CCCCC3)ccc2OC[C@H](C)N(CCc2ccccc2)C[C@@H]1C, Cc1ccc(-c2ccc3c(c2)O[C@@H](CN(C)Cc2ccccc2)[C@@H](C)CN([C@@H](C)CO)S3(=O)=O)cc1, C[C@@H]1CN([C@@H](C)CO)C(=O)c2cc(NS(=O)(=O)c3ccccc3)ccc2O[C@@H](C)CCCCO[C@@H]1CN(C)S(=O)(=O)c1ccc(F)cc1, C[C@@H]1CCCCO[C@@H](CN(C)C(=O)CCCN(C)C)[C@@H](C)CN([C@H](C)CO)C(=O)c2cc(NS(=O)(=O)c3ccccc3)ccc2O1, C[C@H]1CN([C@@H](C)CO)S(=O)(=O)c2ccc(C#CC3CC3)cc2O[C@@H]1CN(C)C(=O)Cc1ccncc1
